The text below walks through data of ChEMBL document CHEMBL1961873, “Compounds: GSK PKIS; Assays: Nanosyn kinase panel” (2012).

Assay [1] concerns the target T1, 3-phosphoinositide-dependent protein kinase 1 (Homo sapiens) (UniProt O15530).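 Also: values are mean inhibition of PDK1.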
T1 sequence (whole entry): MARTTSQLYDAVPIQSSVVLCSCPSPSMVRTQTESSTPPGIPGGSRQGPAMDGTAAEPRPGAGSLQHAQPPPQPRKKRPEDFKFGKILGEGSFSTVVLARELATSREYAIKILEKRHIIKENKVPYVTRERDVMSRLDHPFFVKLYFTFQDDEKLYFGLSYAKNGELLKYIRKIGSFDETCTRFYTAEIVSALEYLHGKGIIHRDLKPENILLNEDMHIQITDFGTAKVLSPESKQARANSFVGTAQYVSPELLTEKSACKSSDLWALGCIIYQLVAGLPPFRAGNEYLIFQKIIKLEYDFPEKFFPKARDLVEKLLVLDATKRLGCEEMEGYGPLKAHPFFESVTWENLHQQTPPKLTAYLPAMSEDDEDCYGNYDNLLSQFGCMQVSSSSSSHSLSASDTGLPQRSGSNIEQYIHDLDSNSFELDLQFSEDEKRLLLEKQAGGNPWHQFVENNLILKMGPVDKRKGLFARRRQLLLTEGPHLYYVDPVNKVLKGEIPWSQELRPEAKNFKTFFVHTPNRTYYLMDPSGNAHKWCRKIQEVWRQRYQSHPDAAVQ
To be noted: at 0.1 µM.

For assay [2], the target named is cAMP-dependent protein kinase catalytic subunit alpha (Homo sapiens) (UniProt P17612). The settings on record: at 0.1 µM.
The target is the same in assay [3]. The settings on record: at 1 µM.
The target of assay [4] is Protein kinase C alpha type (Homo sapiens) (UniProt P17252). To be noted: at 0.1 µM.
The target is the same in assay [5]. The settings on record: at 1 µM.
For assay [6], the target named is Protein kinase C beta type (Homo sapiens) (UniProt P05771). To be noted: at 0.1 µM.
Protein kinase C beta type (Homo sapiens), sequence (P05771 2-671 limits assumed): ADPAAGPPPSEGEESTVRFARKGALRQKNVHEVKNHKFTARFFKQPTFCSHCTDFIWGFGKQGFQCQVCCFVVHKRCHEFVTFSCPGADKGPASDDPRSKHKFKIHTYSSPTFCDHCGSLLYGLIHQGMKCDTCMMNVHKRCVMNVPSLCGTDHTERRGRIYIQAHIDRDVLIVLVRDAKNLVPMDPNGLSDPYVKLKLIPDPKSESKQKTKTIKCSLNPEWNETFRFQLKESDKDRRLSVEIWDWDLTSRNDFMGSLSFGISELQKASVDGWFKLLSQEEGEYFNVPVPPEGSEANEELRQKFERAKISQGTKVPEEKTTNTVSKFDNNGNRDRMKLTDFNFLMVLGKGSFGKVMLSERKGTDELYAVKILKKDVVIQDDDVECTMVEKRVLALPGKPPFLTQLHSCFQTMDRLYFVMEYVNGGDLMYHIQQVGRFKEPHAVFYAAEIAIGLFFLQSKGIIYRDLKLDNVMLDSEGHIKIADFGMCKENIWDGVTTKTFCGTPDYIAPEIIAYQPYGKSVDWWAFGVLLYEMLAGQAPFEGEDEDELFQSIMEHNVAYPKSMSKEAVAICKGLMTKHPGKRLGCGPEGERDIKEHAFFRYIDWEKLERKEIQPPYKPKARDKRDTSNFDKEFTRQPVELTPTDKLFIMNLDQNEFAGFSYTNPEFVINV
Assay [7] shares this target. To be noted: at 1 µM.
For assay [8], the target named is Protein kinase C eta type (Homo sapiens) (UniProt P24723). The settings on record: at 0.1 µM.
Protein kinase C eta type (Homo sapiens), sequence (P24723 whole entry): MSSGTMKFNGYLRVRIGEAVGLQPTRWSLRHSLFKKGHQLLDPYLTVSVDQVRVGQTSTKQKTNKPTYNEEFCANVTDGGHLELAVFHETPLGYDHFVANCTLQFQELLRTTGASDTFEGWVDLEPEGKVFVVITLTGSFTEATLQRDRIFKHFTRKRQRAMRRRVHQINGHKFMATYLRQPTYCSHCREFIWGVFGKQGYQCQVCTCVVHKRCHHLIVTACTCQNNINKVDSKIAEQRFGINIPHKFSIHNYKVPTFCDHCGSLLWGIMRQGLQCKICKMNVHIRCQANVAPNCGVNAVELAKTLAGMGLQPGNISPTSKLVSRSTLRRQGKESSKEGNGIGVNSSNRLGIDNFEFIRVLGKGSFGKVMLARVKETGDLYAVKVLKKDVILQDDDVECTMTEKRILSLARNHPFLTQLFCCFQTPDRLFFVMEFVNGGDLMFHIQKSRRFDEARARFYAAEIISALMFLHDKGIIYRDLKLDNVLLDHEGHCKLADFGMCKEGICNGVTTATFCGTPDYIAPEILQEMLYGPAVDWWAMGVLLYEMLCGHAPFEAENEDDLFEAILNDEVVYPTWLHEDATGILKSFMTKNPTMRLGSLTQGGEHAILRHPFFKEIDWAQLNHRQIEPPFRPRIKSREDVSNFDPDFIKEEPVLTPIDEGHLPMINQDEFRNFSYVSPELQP
For assay [9] the target is unchanged. To be noted: at 1 µM.
Assay [10] addresses Protein kinase C gamma type (Homo sapiens) (UniProt P05129). The settings on record: at 0.1 µM.

Molecules are shown by their SMILES. Where “and” joins values, the source holds several entries; their conditions need not be identical. Identical values can stand only once.

In general, inhibition refers to the relative decrease from the control value, in per cent. With `CC1=C(C(=O)Nc2ccc3[nH]ncc3c2)C(c2ccc(F)cc2)N=C(c2ccc(C(F)(F)F)nc2)N1` (stereo not given), the inhibition in assay [1] came to 2.62%; in assay [2], 3.58%; in assay [3], 20.9%; in assay [4], 1.25%; in assay [5], 2.09%; in [6], 0.07%. The inhibition in assay [7] was -0.53%; in assay [8] it was 2.89%; in assay [9], 2.1%; in assay [10] it was 0.54%.
`O=C(O[C@H]1CN[C@H](C#Cc2cc3ncnc(Nc4ccc5c(cnn5Cc5ccccc5)c4)c3s2)C1)N1CCOCC1`: the inhibition in assay [1] was -1.36%; in [2], 0.31%; in assay [3], 1.15%; in assay [4] it was 0.54%; in [5], -0.04%; in [6], -0.18%. Also, the inhibition is -6.28% in assay [7], -1.67% in [8], -2.51% in [9] and 1.56% in assay [10].
As for `CN1CCC(n2cnc(-c3ccc(F)cc3)c2-c2ccnc(NCCO)n2)CC1`, the inhibition in [1] was 1.23%; in assay [2] it was 2.28%; in assay [3] it was 4.71%; in assay [4], 1.14%; in assay [5], 6.57%; in [6] it was 0.78%. In addition, the inhibition is 5.76% in assay [7], 3.08% in [8], 2.5% in [9] and 3.49% in assay [10].
Take `Nc1nonc1-c1nc2cnccc2n1C1CC1`: the inhibition in assay [1] was 2.07% and 2.38%; in [2], 5.45% and 2.09%; in [3], 36.2% and 35.9%; in assay [4], 1.78% and -0.98%; in [5], 15.7% and 16.9%; in assay [6] it was 45% and 47.9%. Besides, the inhibition was 68.3% and 74.8% in assay [7]; 45.9% and 49.3% in assay [8]; 88.8% and 90.8% in assay [9]; 3.3% and 3.29% in assay [10].
As to `OCCCNc1nccc(-c2c(-c3ccc(F)cc3)nn3cc(C(F)(F)F)ccc23)n1`, the inhibition in assay [1] was 2.27%; in assay [2], 5.3%; in assay [3] it was 1.41%; in assay [4], 0.43%; in assay [5], 2.81%; in [6], 3.23%. The inhibition in [7] came out at 5.54%; in assay [8], 3.94%; in assay [9], 0.31%; in assay [10] it was 2.28%.
As to `Fc1cccc(COc2ccc(Nc3ncncc3C#Cc3ccccc3)cc2Cl)c1`, the inhibition is 3.09% in assay [1]; 2.03% in [2]; 2.57% in assay [3]; 1.03% in assay [4]; 1.01% in assay [5]; 1.01% in assay [6]. Further, the inhibition in assay [7] was 4.8%; in assay [8], 0.23%; in [9] it was 4.62%; in assay [10], 3.66%.
With `COc1cc(N2CCN(C(C)C)CC2)ccc1Nc1nc(Nc2cccc(F)c2C(=O)O)c2cc[nH]c2n1`, the inhibition in assay [1] was 2.24%; in assay [2] it was 1.49%; in assay [3], 2.03%; in [4] it was 1.38%; in [5], 2.23%; in [6], -0.07%. For the same compound, the inhibition came out at 3.07% in [7], 2.71% in [8], 4.16% in assay [9] and 1.77% in assay [10].
As for `CCS(=O)(=O)c1ccc(OC)c(Nc2ncc(-c3cccc(F)c3)o2)c1`, the inhibition was 4.01% in assay [1]; 2.45% in assay [2]; 6.7% in assay [3]; 1.28% in [4]; 3.32% in [5]; -1.13% in [6]. The inhibition is 2.28% in assay [7], 3.12% in assay [8], 3.91% in assay [9] and 5.17% in [10].
`CS(=O)(=O)CCNCc1ccoc1-c1ccc2ncnc(Nc3ccc(OCc4ccccc4)cc3)c2c1`: the inhibition was 1.23% in [1]; 1.55% in assay [2]; 1.02% in assay [3]; -0.16% in [4]; 0.23% in [5]; -0.13% in assay [6]. The inhibition in assay [7] was -4.5%; in assay [8], 1.81%; in [9], -0.91%; in [10], 0.57%.
As to `COc1ccc2ncn(-c3cc(O[C@H](C)c4ccccc4C(F)(F)F)c(C(N)=O)s3)c2c1`, the inhibition in assay [1] is 0.59%; in assay [2], 0.69%; in assay [3] it was 0.52%; in assay [4], 0.07%; in assay [5], 0.04%; in assay [6], 0.44%. Also, the inhibition in assay [7] was 1.04%; in assay [8], 1.89%; in assay [9] it was 1.45%; in [10], -2.52%.
On to `c1ccc(-c2n[nH]cc2-c2ccnc(-c3ccc(OCCn4ccnc4)cc3)c2)nc1`, for which the inhibition in assay [1] turned out to be 0.22%; in assay [2], 0.39%; in [3] it was 4.32%; in assay [4], 0.35%; in [5] it was 0.47%; in assay [6], 0.31%. The inhibition in assay [7] was 0.68%; in assay [8], -2.29%; in assay [9], -0.53%; in assay [10], 0.17%.
For `Cn1c(-c2nonc2N)nc2cnccc21`, the inhibition in [1] amounted to 4.21%; in [2], 2.05%; in [3], 6.79%; in assay [4], 0.48%; in assay [5] it was 2.7%; in [6], 7.33%. In addition, the inhibition in [7] came to 36.2%; in [8] it was 6.3%; in [9], 29.4%; in assay [10], 1.7%.
Consider `CN1CCN(Cc2ccc(-c3cc4ncnc(Nc5ccc(OCc6cccc(F)c6)c(Cl)c5)c4s3)o2)CC1`, for which the inhibition in assay [1] was 14.8% and 0.07%; in assay [2], 1.2% and 3.28%; in assay [3], 5.56% and 3.03%; in assay [4] it was 0.64% and 0.88%; in assay [5], 1.87% and 2.52%; in assay [6], -1.25% and 0.04%. The inhibition in assay [7] was 0.12% and 3.28%; in assay [8] it was 4.86% and 6.13%; in assay [9], 3.75% and 6.04%; in [10] it was 0.69% and 2.55%.
As for `CN(C)CCNC(=O)Nc1ccc(N(C)c2ccnc(Nc3ccc(CS(C)(=O)=O)cc3)n2)cc1`, the inhibition in assay [1] was 2.36%; in assay [2], 2.31%; in [3], 5.69%; in [4], 1.06%; in assay [5] it was 1.51%; in [6] it was -0.61%. The inhibition is 0.12% in [7], 5.94% in assay [8], -2.33% in [9] and 2.25% in assay [10].
Turning to `NS(=O)(=O)c1ccc(N/N=C2\C(=O)Nc3ccc(C(=O)NCc4ccncc4)cc32)cc1`, the inhibition in assay [1] was 10.9%; in [2], 5.56%; in assay [3], 8.91%; in assay [4], 0.49%; in assay [5] it was 2.27%; in assay [6], -0.39%. Also, the inhibition in assay [7] came to 5.08%; in assay [8] it was 6.25%; in assay [9] it was 4.31%; in assay [10], 1.42%.
Consider `O=C(O[C@H]1CN[C@H](C#Cc2cc3ncnc(Nc4ccc(OCc5cccc(F)c5)c(Cl)c4)c3s2)C1)N1CCOCC1`, for which the inhibition in assay [1] is 0.08%; in assay [2], 2.39%; in assay [3], 3.33%; in [4] it was 0.97%; in [5], -4.52%; in assay [6], 1.43%. Further, the inhibition came out at 2.48% in [7], 2.88% in [8], 5.07% in [9] and 4.27% in assay [10].
As for `CS(=O)(=O)CCNCc1ccc(-c2ccc3ncnc(Nc4ccc(OCc5cccc(C(F)(F)F)c5)cc4)c3c2)o1`, the inhibition was found to be 0.06% in assay [1]; 1.97% in assay [2]; 4.62% in [3]; 1.05% in assay [4]; 2.11% in [5]; 1.32% in assay [6]. Besides, the inhibition in [7] was 0.08%; in assay [8], 6.28%; in assay [9], 4.9%; in [10], 2.65%.
In the case of `FC(F)(F)CNc1nccc(-c2cnn3ncccc23)n1`, the inhibition is -1.1% in [1]; 2.98% in assay [2]; 2.52% in assay [3]; 1.22% in assay [4]; 2.56% in assay [5]; 1.27% in [6]. Besides, the inhibition in assay [7] came out at 1.54%; in assay [8] it was 2.22%; in assay [9], 1.8%; in assay [10] it was 2%.
Regarding `COc1cccc(-n2ncc3c(N/N=C/c4ccc(C(=O)NCCN(C)C)cc4)ncnc32)c1`, the inhibition in assay [1] came out at 2.52%; in assay [2] it was 2.29%; in assay [3], 11.4%; in assay [4] it was 1.03%; in assay [5], 9.37%; in assay [6] it was 1.2%. In addition, the inhibition was 6.99% in assay [7], 2.52% in [8], 0.62% in [9] and 26.3% in assay [10].
